Screening data: PubChem BioAssay, Broad Institute
Sampled rows, rich in hits. Any-hit rate of the full collection: about 3.1%.
FGF22 binding – FGF22 (human) thermal shift binding. Q9HCT0. recombinant FGF22 thermal shift, SYPRO orange fluorescence; percent of sucrose octasulfate shift, DMSO zero. activity (Tm shift, normalised), % at 9.99 µM. actives 1.5% (n = 340,000);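 active means mean Tm shift, scaled 0 neutral to 100 positive control, at about 1.3% or above, every replicate too, limit read from the data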
SIRT5 inh – inhibitors of human sirtuin-5 desuccinylase; inhibition, % at 15 µM; actives 1.1% (n = 330,000); Purified SirT5, succinyl-peptide AMC, trypsin-coupled fluorescence; Q9NXA8; in the data active means inhibition above about 15%
Target sequence (Q9NXA8 whole entry, looked up): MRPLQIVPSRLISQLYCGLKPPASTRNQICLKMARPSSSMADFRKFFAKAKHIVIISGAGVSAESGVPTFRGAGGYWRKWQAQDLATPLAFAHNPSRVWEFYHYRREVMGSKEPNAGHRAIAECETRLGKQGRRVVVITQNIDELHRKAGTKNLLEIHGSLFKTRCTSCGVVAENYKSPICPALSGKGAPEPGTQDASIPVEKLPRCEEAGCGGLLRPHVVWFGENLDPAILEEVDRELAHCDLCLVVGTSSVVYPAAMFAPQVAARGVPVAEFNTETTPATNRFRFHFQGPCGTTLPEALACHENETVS
Casp6 inh – blocks human caspase-6 cleavage activity. P55212. purified caspase-6, Z-VEID-R110 cleavage fluorescence. inhibition, % at 12.5 µM. actives 0.53% (n = 350,000). AID 686996;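 active means mean inhibition across replicates at least about 35%, with every replicate also reaching that limit, limit read from the data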;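 further: 0% = median of neutral control wells and 100% = no fluorescence left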
Target sequence (P55212 24-179 limits assumed): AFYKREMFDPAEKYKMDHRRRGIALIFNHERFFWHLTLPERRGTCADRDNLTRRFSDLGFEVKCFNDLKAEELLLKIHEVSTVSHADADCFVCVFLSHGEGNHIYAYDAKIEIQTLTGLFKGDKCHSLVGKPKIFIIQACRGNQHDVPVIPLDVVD
Target sequence (P55212 194-293 limits assumed): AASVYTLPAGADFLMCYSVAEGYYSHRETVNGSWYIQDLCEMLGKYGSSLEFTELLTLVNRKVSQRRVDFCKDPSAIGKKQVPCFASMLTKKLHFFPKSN
ERAP1 inh – ERAP1 (human) enzyme inhibition; Q9NZ08; recombinant ERAP1, Leu-AMC fluorescence, 60 min; inhibition, % at 10.7 µM; actives 0.15% (n = 340,000); AID 652197;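 active means mean replicate inhibition of at least 30%, or all replicates individually reaching that 30% level; inactive means mean below 30% and not every replicate reaching it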;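 further: 0% = neutral control wells and 100% = L-leucinethiol positive control wells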
* = called active by the depositor; · = no result given; ! = not active in a repeat.

SMILES	FGF22 binding	SIRT5 inh	Casp6 inh	ERAP1 inh
CC(C)c1cn(CC[C@H]2CC[C@H](NS(=O)(=O)c3ccc(F)cc3)[C@@H](CO)O2)nn1	-0.1	20.2*	0.2	-1.1
Nc1c(Br)cc(Br)c2c1C(=O)c1c(cccc1S(=O)(=O)O)C2=O	43.5*	-4.4	6.4	0.5
C/C(=N\NC(=O)CCc1c[nH]c2ccccc12)c1ccc([N+](=O)[O-])cc1	43.7*	-2.3	-1.0	-3.1
O=C(C[C@@H]1C=C[C@@H](NC(=O)C2CCC2)[C@@H](CO)O1)NCc1ccncc1	0.0	4.0	-1.9	-2.4
CC(C)c1ccc(NC(=O)CNS(=O)(=O)c2ccc(F)cc2)cc1	43.2*	4.3	0.8	-3.9
O=C(O)c1cccc2cc(-c3ccccc3)oc(=O)c12	-0.2	-7.4	2.1	-21.1
CNC[C@@H]1Oc2ccc(NS(=O)(=O)c3ccc(C)cc3)cc2CC(=O)N([C@H](C)CO)C[C@H]1C	-0.2	-2.5	-3.5	2.0
CSc1ncc(Cl)c(C(=O)Nc2ccccc2C)n1	-0.3	0.7	-1.4	-1.7
CCCNC(=O)N1[C@@H](CO)[C@H](c2ccccc2)C12CN(C(=O)CC1CC1)C2	0.1	37.6*	2.1	-1.9
O=C(C[C@@H]1C=C[C@H](NC(=O)c2ccccc2)[C@@H](CO)O1)NCCc1ccncc1	0.6	2.2	-14.6	1.2
C[C@H]1CN([C@@H](C)CO)S(=O)(=O)c2ccc(C#Cc3ccncc3)cc2O[C@H]1CN(C)S(=O)(=O)c1ccc(F)cc1	0.0	7.3	2.5	1.5
CCN1[C@@H]2c3ccc(-c4cccnc4)c(=O)n3C[C@H]1[C@H](CO)[C@H]2C(=O)NC1CCCC1	·	-4.9	0.5	0.0
Cc1cccc(S(=O)(=O)N(C)C[C@H]2OCc3cnnn3CCCC(=O)N([C@H](C)CO)C[C@@H]2C)c1	0.4	20.8*!	-5.5	0.5
COc1ccc(NC(=O)N(C)C[C@@H]2Oc3ccc(NC(=O)C4CC4)cc3CC(=O)N([C@H](C)CO)C[C@H]2C)cc1	0.2	-1.6	2.3	-2.3
O=C(O)/C(=C\c1cccc(F)c1)c1ccc(S(=O)(=O)N2CCCCC2)s1	-0.1	-1.1	29.7	-1.2
O=C(Nc1ccc(Cl)cc1)N[C@@H]1CC[C@@H](CCNC(=O)c2ccccc2F)O[C@@H]1CO	-0.3	2.3	0.3	-5.2
N#Cc1ccccc1NC(=O)CSC1=Nc2ccccc2C2CC=NN12 (stereo not given)	43.7*	-5.9	1.7	-2.2
O=C(c1ccccc1)c1ccccc1N1C(=O)C=CC1=O	·	0.8	-0.7	·
Cc1ccc(CCNC(=O)C2CCN(S(=O)(=O)c3ccc4nc5c(c(C(=O)O)c4c3)CCCC5)CC2)cc1	-0.1	4.7	62.1*	-7.0
O=C(Nc1nc(-c2ccccn2)cs1)c1ccc2c(c1)OCCO2	0.3	-0.7	-1.8	1.5
Cc1noc(C)c1S(=O)(=O)Nc1ccc2c(c1)CC(=O)N([C@H](C)CO)C[C@H](C)[C@@H](CN(C)C(=O)NC1CCCCC1)O2	0.0	-4.6	-0.7	1.5
CC1(C)CC2CC(C)(CN2C(=O)c2cc(-c3ccccc3O)on2)C1 (stereo not given)	-0.2	15.7*	-1.3	0.4
O=C1c2cc([N+](=O)[O-])cc3cc([N+](=O)[O-])cc(c23)C(=O)N1c1ccccn1	0.2	-0.5	48.2*	-1.8
CN1CCN(C(=O)C[C@@H]2CC[C@H]3[C@H](COc4ccc(NC(=O)C5CCOCC5)cc4C(=O)N3C)O2)CC1	0.1	1.6	-2.0	-4.1
CC(=O)N1CCc2cc(Br)cc(S(=O)(=O)N3CCC(C(=O)O)CC3)c21	-0.2	6.8	39.2*	3.1
SMILES	FGF22 binding	SIRT5 inh	Casp6 inh	ERAP1 inh
O=C(C[C@H]1C[C@H]2c3cc(NC(=O)NC4CCCC4)ccc3O[C@H]2[C@@H](CO)O1)NCc1ccccc1	0.0	-1.0	-0.4	-2.2
O=C(CN1CCOCC1)NCC[C@@H]1CC[C@@H](NC(=O)Nc2ccc(F)cc2)[C@H](CO)O1	-0.5	15.7*	0.0	-2.6
COc1cc(C(=O)NC(=S)Nc2ccc([N+](=O)[O-])cc2C)cc(OC)c1OC	0.7	1.1	-0.4	-0.4
COCc1cc(C)nc(OCC(=O)N/N=C/c2ccc(O)cc2O)c1C#N	43.7*	1.0	-4.2	2.9
O=C(COC(=O)CC1CC2CCC1C2)Nc1ccc(F)cc1 (stereo not given)	0.1	111.9*	4.7	4.0
COC(=O)c1cc(NC(=O)c2ccc(OC)cc2)c(=O)oc1C	42.6	-2.4	3.2	7.3
COC(=O)c1c(CC[C@@H](CO)NC(=O)N[C@H](Cn2cc(Cc3ccccc3)nn2)C(C)C)oc(C(C)=O)c1C(=O)OC	-0.1	0.0	6.8	0.8
CO[C@H]1CN(C)C(=O)c2ccc(NC(=O)c3cccc(F)c3)cc2OC[C@@H](C)N(C)C[C@@H]1C	0.0	-3.9	·	-2.2
Cc1noc(C)c1NC(=O)Nc1cccc2c1O[C@@H](CN(C)C(=O)NC1CCCCC1)[C@H](C)CN([C@@H](C)CO)C2=O	-0.1	-9.5	2.9	-1.2
CCCN1[C@@H]2c3ccc(-c4cccnc4)c(=O)n3C[C@@H]2[C@@H](CO)[C@@H]1C(=O)NCCN1CCCC1	0.0	2.1	·	·
C[C@H](C(=O)N(C)C[C@@H]1OCc2ccccc2-c2c(n(C)c3ccccc23)C(=O)N([C@@H](C)CO)C[C@@H]1C)c1ccccc1	0.1	13.1	1.6	-4.1
COCC(=O)N(C)C[C@@H]1Oc2cc(-c3ccc(C)cc3)ccc2S(=O)(=O)N([C@@H](C)CO)C[C@@H]1C	0.2	0.6	3.7	-0.5
O=C1NC(=Nc2ccccc2Cl)S/C1=C\c1cccc([N+](=O)[O-])c1O	0.0	13.2	38.6*	1.5
CNC[C@@H]1Oc2ccc(NC(=O)CCC(F)(F)F)cc2CC(=O)N([C@H](C)CO)C[C@H]1C	-0.4	7.4	0.5	2.0
CN1CCC(N(C)S(=O)(=O)c2ccc(NC(=O)COc3ccc(Br)cc3Cl)cc2)CC1	·	0.0	-48.6	-2.0
N=c1sccn1CC(=O)Nc1ccc(SC(F)F)cc1	43.4*	-6.1	-7.3	6.5
O=C(c1ccco1)N1N=C(c2ccc(Cl)cc2)CC1(O)C(F)(F)F (stereo not given)	43.0*	3.0	-1.3	0.3
C[C@H](CO)N1C[C@H](C)[C@@H](CN(C)C(=O)C2CCCCC2)Oc2ncc(C#CC3CCCC3)cc2C1=O	-0.3	10.9	0.0	-5.3
Cc1nc2cc(NC(=O)C3COc4ccccc4O3)ccc2s1 (stereo not given)	43.5*	-2.4	2.1	90.4*
COCC(=O)N(C)C[C@@H]1Oc2ncc(-c3ccc(F)cc3)cc2C(=O)N([C@@H](C)CO)C[C@H]1C	-0.1	-3.2	-2.1	-2.6
CC(C)(C)OC(=O)N1CCC[C@H]1c1nnc(SCc2cccc(Cl)c2)o1	0.0	23.2*	-3.0	-5.3
CN(C)C(=O)C[C@@H]1C[C@H]2c3cc(NC(=O)Nc4ccc(C(F)(F)F)cc4)ccc3O[C@H]2[C@@H](CO)O1	-0.2	-5.5	-0.3	1.1
C[C@H](CO)N1C[C@H](C)[C@@H](CN(C)S(=O)(=O)c2ccc(F)cc2)Oc2cc(C#Cc3ccc(F)cc3)ccc2S1(=O)=O	0.0	22.9*	0.5	-3.6
COc1ccc(/C=C2\SC(=O)N(CC(=O)NCCCn3ccnc3)C2=O)cc1	-0.2	-4.4	50.1*	-0.2
